Screening data (PubChem)
Shown are actives, neighbours in structure and some others; about 18% of the full set was active somewhere.
DT40 TDP1 CPT – growth inhibition of DT40 Tdp1-/-;hTDP1 cells with camptothecin (screen for TDP1 inhibitors) | chicken DT40 Tdp1-/-;hTDP1 cells + 20 nM CPT, ATP luminescence, 48 h | 420,000 tested, 12% active | Potency, µM (top dose mostly 46.2 µM), hits mostly inhibitors; also: nearly all actives have a fitted effect of over 55% in size
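Cell growth measured by CellTiter-Glo luminescence after a minimum 48 h, 37 C compound exposure with 20 nM CPT in Tdp1-knockout DT40 cells stably expressing hTDP1, seeded 400/well; qHTS titration format.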
IL1B secr inh – blocks inflammasome-driven IL-1 beta release | THP-1 LPS/ATP IL-1B secretion, AlphaLISA, 16 h; hits give low values | activity change, % at 57.5 µM | 360,000 tested, 4.7% active; in the data active = activity change below about -50%; inconclusive = mostly about -30% to -49%
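Secreted IL-1B measured by AlphaLISA bead assay after 16 h compound exposure of THP-1 cells; compounds (final up to 57.5 uM) added 1 h before LPS (250 ng/mL) and ATP (1.25 mM) stimulation; lower signal means less secretion.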
DT40 TDP1 no CPT – qHTS for Inhibitors of human tyrosyl-DNA phosphodiesterase 1 (TDP1): qHTS in cells in absence of CPT; DT40 Tdp1-/- hTDP1 cells, no CPT, ATP luminescence, 48 h; Potency, µM (titrated, usually from 46.2 µM), most hits filed as inhibitors; 420,000 tested, 15% active; AID 686978, 2013; also: nearly all actives have a fitted effect of over 55% in size
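Stably hTDP1-transfected Tdp1-null chicken DT40 cells were treated with library compounds minus camptothecin and grown for at least 48 hr at 37 °C, after which cellular ATP was quantified by luminescence.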
TGFb SMAD3 inh – blocks TGF-b signaling. HepG2 CAGA-GFP TGF-b/SMAD3 reporter, GFP fluorescence, 18 h; TGF-beta stimulated, 500 pg/mL final. Potency, µM (top dose mostly 46.1 µM), hits mostly inhibitors. 410,000 tested, 1.2% active; also: nearly all actives have a fitted effect of over 65% in size
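GFP signal (ex488/em500-530) from TGF-beta-stimulated HEPG2 CAGA-GFP cells, 500 pg/mL final, 18 h at 37 degrees C in DMEM plus 1% FBS, normalized to unstimulated and DMSO-stimulated controls.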
TDP1 block – blocks human tyrosyl-DNA phosphodiesterase 1. Potency, µM (series often up to 130 µM), hits mostly inhibitors. Q9NUW8. recombinant TDP1, AlphaScreen DNA substrate cleavage. 350,000 tested, 0.28% active; also: nearly all actives have a fitted effect of over 40% in size
Target sequence (Q9NUW8 whole entry, looked up): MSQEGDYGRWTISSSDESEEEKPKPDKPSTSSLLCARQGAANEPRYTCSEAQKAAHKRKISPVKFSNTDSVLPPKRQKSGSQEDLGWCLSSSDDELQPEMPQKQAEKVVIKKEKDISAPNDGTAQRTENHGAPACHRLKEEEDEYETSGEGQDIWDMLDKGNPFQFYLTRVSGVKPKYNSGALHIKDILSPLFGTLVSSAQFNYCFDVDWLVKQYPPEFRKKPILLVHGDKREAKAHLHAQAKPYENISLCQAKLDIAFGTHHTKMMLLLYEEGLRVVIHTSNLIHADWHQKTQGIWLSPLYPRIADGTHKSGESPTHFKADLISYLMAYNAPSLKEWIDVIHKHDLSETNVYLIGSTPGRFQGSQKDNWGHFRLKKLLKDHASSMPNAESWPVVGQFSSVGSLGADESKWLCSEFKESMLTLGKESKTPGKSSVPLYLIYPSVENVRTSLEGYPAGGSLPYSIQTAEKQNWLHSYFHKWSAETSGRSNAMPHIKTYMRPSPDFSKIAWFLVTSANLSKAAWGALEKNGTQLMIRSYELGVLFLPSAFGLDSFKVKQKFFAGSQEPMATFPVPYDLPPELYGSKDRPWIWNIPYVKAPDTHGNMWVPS
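Enzyme-compound mixtures sat 15 min at room temperature, followed by a 5 min reaction with 15 nM final substrate and 10 min with AlphaScreen beads. Recombinant human Tdp1 was used at 1 nM final.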
HepG2 tox – HepG2 cytotoxicity, counter-screen for TGF-b inhibitors; HepG2 CAGA-GFP viability, ATP luminescence, 18 h; Potency, µM (doses to about 46.1 µM), hits mostly cytotoxic; 410,000 tested, 0.76% active; AID 588856
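HepG2 CAGA-GFP cells (1000/well, DMEM with 1% FBS) received compound, then TGF-beta at 500 pg/mL final, and were incubated 18 hours at 37 degrees C. Viability was read by CellTiter-Glo luminescence. Media-only wells were set as complete cell-killing and DMSO as no toxicity.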
Hits are given with their value; . = inactive; ? = inconclusive; / = no result given; [ ] = another dose, or the depositor's remark. Unless noted, calls follow the shape of the dose curve; as a rule, active = well fitted curve in the direction sought with a large enough effect; inconclusive = small, poorly fitted or top-dose-only effect, or another doubt; inactive = no such curve, though single readings can be large; an effect the other way counts as inactive or inconclusive.

SMILES | DT40 TDP1 CPT | IL1B secr inh | DT40 TDP1 no CPT | TGFb SMAD3 inh | TDP1 block | HepG2 tox
COc1ccc(N2CCN(C(=O)C(Cc3ccccc3)NC(=O)c3ccccc3)CC2)cc1 (stereo unspecified) | ? | . | ? | ? | / | .
CC1(C)N=C(N)N=C(N)N1c1cccc(C#N)c1 | ? | . | 1.03µM | . | / | 2µM
Cc1nn(C2CCS(=O)(=O)C2)c(Cl)c1/C=C/C(=O)OCC(=O)c1cc(C)n(-c2ccc(F)cc2)c1C (stereo unspecified) | 20.6µM | . | 16.4µM | . | . | .
COc1ccc(Cn2cc(C(=O)c3ccc(Cl)cc3)c(=O)c3cc4c(cc32)OCO4)cc1 | ? | / | 23.1µM | ? | . | .
CCOC(=O)c1c2c(n3ccccc13)C(=O)c1ccccc1C2=O | 10µM | / | 10µM | ? | / | .
OC(COC(c1ccc(Cl)cc1)c1ccc(Cl)cc1)CN1CCc2ccccc2C1 (stereo unspecified) | ? | -80 | ? | ? | . | 11µM
CCCc1[nH]n(-c2ccc(F)cc2)c(=O)c1C=Nc1cccc(F)c1 | 6.5µM | . | 6.5µM | ? | . | .
COc1cccc2c(=O)c3ccoc3n(C)c12 | .[9.04 µM] | . | .[9.04 µM] | . | . | .
CCc1nc(SCC(=O)Nc2ccc(N(C)C)cc2)c2ccccc2n1 | ? | ? | 14.6µM | . | / | .
CC(=O)N1CCN(S(=O)(=O)c2cccc(C(=O)NNC(=O)Cn3nc(C)cc3C)c2)CC1 | . | . | . | . | . | .
COCCNC(=O)c1cccc(Nc2nc(-c3ccccc3)c3cc(Cl)ccc3n2)c1 | 15µM | -52 | 9.2µM | . | . | .
CSCCC(NC(=O)c1ccccc1Cl)C(=O)N1CC(C)OC(C)C1 (stereo unspecified) | . | . | . | . | . | .
CN(C1CCCCC1)S(=O)(=O)c1ccc(C(=O)Nc2sc3c(c2C(N)=O)CC(C)(C)NC3(C)C)cc1 | ? | . | ? | ? | . | .
COc1ccc(-c2cn3c(n2)sc2cc(C(=O)NCCc4ccc(OC)cc4OC)ccc23)cc1 | 7.3µM | / | 9.2µM | . | . | .
Cc1cc(C)c2nc(SCC(=O)NCC3CCCO3)c(C#N)cc2c1 (stereo unspecified) | . | -51 | . | . | . | .
C/C(=C\C(=O)c1ccc(C)cc1)Nc1cccc(O)c1 | 18µM | . | ? | . | . | .
Cc1nc(-c2ccc(NC(=O)C(C)(C)C)cc2)c(-c2ccccc2)o1 | ? | . | 16µM | . | / | .
CC(C1SC(=S)NC1=O)C1SC(=S)NC1=O (stereo unspecified) | . | . | . | . | / | .
CCOC(=O)C1CCN(Cc2ccc(OC)c(OCc3ccccc3)c2)CC1 | 13µM | . | 18.4µM | . | / | .
COc1ccc(-c2nn(-c3ccc(F)cc3)c3c2cnc2ccc(F)cc23)cc1OC | . | / | . | . | . | .
COc1ccc2nc(SCC(=O)C(C)(C)C)[nH]c2c1 | . | . | . | . | / | .
Cc1ccc(NC(=O)CN2C(=O)CSc3ccc(S(=O)(=O)N4CCCCC4)cc32)cc1 | ? | -89 | . | . | . | .
COC(CNC(=O)c1ccc2c(c1)ncn2-c1ccc(C)cc1C)OC | . | . | . | . | / | .
COc1ccc(CNC(=O)C(c2ccccc2F)N(C(=O)c2csnn2)C2CC2)cc1 (stereo unspecified) | 21µM | . | ? | . | . | .
O=C(NCCSc1ncc(-c2ccc(F)cc2)[nH]1)c1ccco1 | ? | . | ? | . | . | .
SMILES | DT40 TDP1 CPT | IL1B secr inh | DT40 TDP1 no CPT | TGFb SMAD3 inh | TDP1 block | HepG2 tox
Cc1ccc(N(CC(=O)NC2CCCCC2)C(=O)CNC(=O)c2ccco2)cc1F | . | . | . | . | / | .
CC(=O)N1c2ccccc2NC2=C(C(=O)CC(C)(C)C2)C1c1cccn1C (stereo unspecified) | . | . | . | . | . | .
COC(=O)CCC(=O)OC1(C)C(=O)C2=CN(CCCOC(C)C)C(c3ccc(OC)cc3)=CC2=C(Br)C1=O (stereo unspecified) | 18µM | . | 16µM | . | . | .
Clc1ccc2[nH]c3c(NCCN4CCOCC4)ncnc3c2c1 | . | ? | ? | . | . | .
CC(C)(C)c1ccc(C(=O)Nc2ccc(Cl)cc2)cc1 | . | . | . | . | . | .
CCOCCCNC(=O)c1[nH]c2cc(OC)ccc2c1Sc1ccccc1 | . | / | . | . | . | .
COc1cccc(NC(=O)C(CCSC)NC(=O)C2CCC(C)CC2)c1 (stereo unspecified) | . | / | . | . | . | .
O=[N+]([O-])c1ccc(Nc2nc(NC3CCCCC3)nc(N3CCCC3)n2)cc1 | 26µM | . | 23µM | . | . | .
NC(=O)c1cc([N+](=O)[O-])c(Cl)cc1NCc1cccnc1 | ? | -77 | ? | . | . | .
CC(OC(=O)c1cc[n+]([O-])cc1)C(=O)Nc1ccc(Cl)cn1 (stereo unspecified) | . | . | . | ? | . | .
O=c1cc(C(F)(F)F)[nH]c2ccc(C(F)(F)F)cc12 | 7.3µM | ? | 0.73µM | ? | . | .
CCCOc1ccc(-c2nc3c(c(=O)[nH]c(=O)n3Cc3ccccc3)n2CCO)cc1OCC | ? | . | 16µM | . | . | .
Fc1ccccc1/C=N/N1CCN(Cc2ccccc2Cl)CC1 | ? | . | ? | . | / | .
CNC(=O)C1=C(C)Nc2nc3ccccc3n2C1c1cccc(OC)c1 (stereo unspecified) | . | . | . | . | . | .
COc1ccc(CC(=O)Nc2ccc(-c3nnc(-c4ccccc4)o3)cc2)cc1OC | . | . | . | . | . | .
CCN1CCCC1CNCc1cc2c(OC)c(OC)c(OC)cc2nc1N(C)C (stereo unspecified) | .[9.04 µM] | / | . | / | / | /
COc1cccc(Cn2nc3c4cc(F)ccc4n(Cc4ccc(F)cc4)cc-3c2=O)c1 | . | . | ? | . | / | .
O=c1[nH]c(=O)n([C@@H]2O[C@H](CO)[C@@H](O)[C@H]2O)cc1F | 0.11µM | / | 0.06µM | . | . | .
CC1CCN(S(=O)(=O)c2ccc(C(=O)Nc3ccccc3-c3nc4ccccc4[nH]3)cc2)CC1 | ? | . | ? | . | . | .
Cc1cc(C)cc(NC(=S)NCc2cccs2)c1 | 14.6µM | . | ? | ? | . | .
Cc1ccc(C)c(CNC(=O)Nc2ccccc2)c1 | . | . | . | . | . | .
